Data taken from PubChem BioAssay AID540363 (National Center for Advancing Translational Sciences (NCATS), 2011).
Records with an inconclusive call do not appear. Activity calls are given as the source filed them. Calls come from the whole dose curve; as a rule, active = well fitted cell-killing curve with a large enough effect; inconclusive = small, poorly fitted or top-dose-only effect; inactive = flat fitted curve, though single readings scatter.

assay: PC3M Cytotoxicity Assay for Compounds that Inhibit the Perinuclear Compartment: Chemistry Optimization Followup; details: PC3M-GFP viability, ATPLite luminescence, 24 h; series mostly up to 46.1 µM
Text: The perinucleolar compartment (PNC) is a non-membrane-bound nuclear subdomain that is associated with but structurally distinct from the nucleolus. The PNC is a heritable trait, in which the number of PNCs per cell in daughter cells often mimics that of their mother cells. The PNC is heterogeneous in shape, is stable through interphase, disassembles during mitosis, and reassembles in early G1. The PNC is concentrated with newly synthesized RNA polymerase III (pol III) RNAs (MRP RNA, RNAse P H1 RNA, hY RNAs[hY1, 2, 5], Alu RNA, and SRP [7SL] RNA) and RNA binding proteins (nucleolin, PTB, CUG-BP, KSRP, Raver1, Raver2, and Rod). […] Extensive in vitro studies have shown that the PNC is unique to tumor cells and preferentially forms in tumor cells derived from solid tissues. Examination of cancer cell lines from various origins and malignant capacities has shown that PNC prevalence correlates with the malignancy of tumors and has the potential to be developed as a pan-cancer prognostic marker. […] Although the PNC is associated with a DNA locus and a handful of components have been identified, much remains to be investigated regarding the structure and function of the PNC and its mechanistic link to cancer. We have previously shown that PNC prevalence reduction is a valid strategy to identify compounds that can be used to study the structure and function of the PNC. It is necessary, however, to create a screening platform that is able to test a large number of compounds in an automated fashion. Here we report the development and robustness of an automated whole-cell phenotypic image-based screening assay that is capable of identifying such compounds. We conducted a followup assay to measure the effect of the lead candidates on cell health by measuring ATP levels (ATPLite). The highly metastatic PC3M-GFP reporter cell line was used in this study. NIH Chemical Genomics Center [NCGC] NIH Molecular Libraries Probe Centers Network [MLPCN] MLPCN Grant: MH082371-01A2 Assay Submitter (PI): Sui Huang, Northwestern University, Feinberg School of Medicine, Cell and Molecular Biology, Chicago, Illinois.
1. Cells at a density of 75-90% confluency in T175 flasks were harvested using 7 ml TrypLE Express cell dissociation reagent. After dissociation (5 minutes room temperature incubation) 10 ml of complete media was added to the TrypLE/cell suspension. The liquid was transferred to a 50 ml Conical tube and cells were pelleted at 1000 RPM for 5 min. Supernatant was removed and cells were resuspended to a final density of 150-200 cells/ul in complete media. 2. Cells were plated in 5 ul volume (2000 cells/well) into 1536 well White solid bottom plates and allowed to recover and adhere at 37 C in a humidified 5% CO2 incubator for 4 hours. 3. After 4 hour incubation, compound libraries (23 nl of […] in columns 5-48) were transferred to the plates in duplicate using a 1536 well pintool. Camptothecin positive control (59 uM final) was added to column 2 and 1:3 dilutions of camptothecin was added to column 3. DMSO negative controls were present in columns 1 and 4. 4. After a 24 hour incubation in the 37 C incubator, all wells were treated with 3 ul of ATPLite reagent using a multidrop combi dispenser (ThermoFisher). Bubbles that formed during dispensing were removed by spinning the plates for 1 minutre at 1500 RPM on a table top centrifuge. 5. Luminescencent signal was detected on a Viewlux CCD based imager (PerkinElmer) with a clear filter and a 30 second integration time. The PC3M cell line stably expressing the PTB-GFP was provided by Sui Huang of Northwestern University. The media and cell culture reagents were purchased from Invitrogen (Carlsbad, CA), ATPLite came from PerkinElmer.

| Compound | Potency |
| --- | --- |
| CN(C)CCCn1cnc2c(c(-c3ccccc3)c(-c3ccccc3)n2Cc2ccccc2)c1=N | 25 µM (active) |
| COCCn1cnc2c(c(-c3ccccc3)c(-c3ccccc3)n2CCc2ccccc2)c1=N | 15.8 µM (active) |
| N=c1c2c(-c3ccccc3)c(-c3ccccc3)n(CCc3ccccc3)c2ncn1C1CCC(O)CC1 (stereo not given) | 17.7 µM (active) |
| COc1ccc(Cn2c(NC=N[C@H](C)[C@@H](O)c3ccccc3)c(C#N)c(-c3ccccc3)c2-c2ccccc2)cc1 | 19.6 µM (active) |
| N=c1c2c(-c3ccccc3)c(-c3ccccc3)n(Cc3ccccc3)c2ncn1CC1CCCO1 (stereo not given) | 19.9 µM (active) |
| COc1ccc(Cn2c(-c3ccccc3)c(-c3ccccc3)c3c(=N)n(CCCCO)cnc32)cc1 | 12.5 µM (active) |
| CN(C)CCn1cnc2c(c(-c3ccccc3)c(-c3ccccc3)n2Cc2ccccc2)c1=N | 17.7 µM (active) |
| C[C@H]([C@@H](O)c1ccccc1)n1cnc2c(c(-c3ccccc3)c(-c3ccccc3)n2Cc2ccccc2)c1=N | 15.8 µM (active) |
| CN(C)CCCn1cnc2c(c(-c3ccccc3)c(-c3ccccc3)n2CCc2ccccc2)c1=N | 22.3 µM (active) |
| CCOC(CCCn1cnc2c(c(-c3ccccc3)c(-c3ccccc3)n2CCc2ccccc2)c1=N)OCC | 22.3 µM (active) |
| N=c1c2c(-c3ccccc3)c(-c3ccccc3)n(CCc3ccccc3)c2ncn1CCCO | 15.6 µM (active) |
| CN(C)CCn1cnc2c(c(-c3ccccc3)c(-c3ccccc3)n2CCc2ccccc2)c1=N | 15.8 µM (active) |
| COC(Cn1cnc2c(c(-c3ccccc3)c(-c3ccccc3)n2CCc2ccccc2)c1=N)OC | 17.7 µM (active) |
| COc1ccc(Cn2c(-c3ccccc3)c(-c3ccccc3)c3c(=N)n(CC4CCCO4)cnc32)cc1 (stereo not given) | 19.9 µM (active) |
| CN(C(=O)c1cccs1)c1cccnc1 | inactive |
| COCCn1cnc2c(c(-c3ccccc3)c(-c3ccccc3)n2Cc2ccc(OC)cc2)c1=N | 17.7 µM (active) |
| N=c1c2c(-c3ccccc3)c(-c3ccccc3)n(CCc3ccccc3)c2ncn1CC1CCCO1 (stereo not given) | 11.2 µM (active) |
| COc1ccc(Cn2c(-c3ccccc3)c(-c3ccccc3)c3c(=N)n(CCCCCO)cnc32)cc1 | 15.8 µM (active) |
| N=c1c2c(-c3ccccc3)c(-c3ccccc3)n(CCc3ccccc3)c2ncn1CCCCCO | 17.7 µM (active) |
| N=c1c2c(-c3ccccc3)c(-c3ccccc3)n(CCc3ccccc3)c2ncn1[C@H](CO)Cc1ccccc1 | 19.9 µM (active) |
